Beta apoptosis: blocks beta cell apoptosis. 0.8% of 300,000 active. protection from apoptosis, % (no concentration beside the values). AID 435005. INS-1E cytokine-induced death, ATP luminescence, 48 h; percent of positive-control rescue, neutral wells zero;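 active means Every replicate reaches about 75%, or at least half do and their mean reaches it too, limit read from the data; inconclusive means At least half of replicates reach the limit but their mean does not; inactive means Under half of replicates reach the limit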;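 further: 0% = cytokine-treated negative control wells and 100% = positive control rescue; higher means more ATP so stronger rescue from cytokine killing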
MPTP block: blocks calcium-induced mitochondrial swelling. isolated mouse mitochondria, Ca2+ swelling absorbance, 30 min. inhibition, % at 10 µM. 1.4% of 360,000 active;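 active means inhibition of 50% or more, scaled per plate between neutral and stimulator controls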;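 further: 0% = DMSO wells given calcium and 100% = 1 mM EGTA wells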
SKKanGAS inh: inhibitors of SKKanGAS S. pyogenes growth in kanamycin (SK-promoter or general growth effect). inhibition, % at 7.5 µM. 1.3% of 300,000 active. BacTiter-Glo, 6 h;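 active means mean replicate score, as percent of positive control median, at least 50; inconclusive means mean below 50 but one replicate at or above 50; inactive means mean and every replicate below 50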;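 further: strain carries kanamycin resistance gene driven by streptokinase promoter and grows in 40 µg/ml kanamycin; loss of luminescence reflects streptokinase promoter inhibition or plain growth inhibition; 0% = median of DMSO wells and 100% = positive control at its reference dose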
Calb FLC: affects C. albicans growth with fluconazole | C. albicans CaCi-2 (fluconazole-resistant clinical isolate) + fluconazole, Alamar Blue growth, 48 h | growth inhibition, % (concentration not given with the values) | 0.57% of 300,000 active | AID 1979;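 active means growth inhibition above about 58% in most replicates, limit read from the data, passing the limit was not always enough; inconclusive means exactly half the replicates above a set limit; inactive means most replicates below a set limit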;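 further: all wells also contain fluconazole at 8 µg/ml as a sub-toxic cotreatment; 0% = median of DMSO wells and 100% = median of geldanamycin control wells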
Mdm2-MdmX inh: disrupts the human Mdm2-MdmX interaction | 3% of 330,000 active | SaOS-2 split-luciferase Mdm2/MdmX complementation, luminescence | AID 485346 | inhibition, % at 8 µM;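 active means inhibition of at least 50% at 8 µM in the primary screen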
Target sequence (O15151 whole entry, looked up): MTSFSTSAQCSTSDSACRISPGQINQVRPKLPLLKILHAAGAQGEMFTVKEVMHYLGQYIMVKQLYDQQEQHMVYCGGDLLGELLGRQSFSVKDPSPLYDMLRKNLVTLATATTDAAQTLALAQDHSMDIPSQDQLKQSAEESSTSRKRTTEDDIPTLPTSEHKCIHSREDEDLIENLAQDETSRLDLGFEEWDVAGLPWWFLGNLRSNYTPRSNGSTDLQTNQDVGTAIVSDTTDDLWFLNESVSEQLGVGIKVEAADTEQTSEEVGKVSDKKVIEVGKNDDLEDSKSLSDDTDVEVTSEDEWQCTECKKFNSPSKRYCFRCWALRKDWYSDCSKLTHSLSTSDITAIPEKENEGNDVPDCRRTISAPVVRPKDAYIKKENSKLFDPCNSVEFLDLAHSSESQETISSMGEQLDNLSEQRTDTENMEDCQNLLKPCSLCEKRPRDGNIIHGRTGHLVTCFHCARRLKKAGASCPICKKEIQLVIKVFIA
Target sequence (Q00987 whole entry, looked up): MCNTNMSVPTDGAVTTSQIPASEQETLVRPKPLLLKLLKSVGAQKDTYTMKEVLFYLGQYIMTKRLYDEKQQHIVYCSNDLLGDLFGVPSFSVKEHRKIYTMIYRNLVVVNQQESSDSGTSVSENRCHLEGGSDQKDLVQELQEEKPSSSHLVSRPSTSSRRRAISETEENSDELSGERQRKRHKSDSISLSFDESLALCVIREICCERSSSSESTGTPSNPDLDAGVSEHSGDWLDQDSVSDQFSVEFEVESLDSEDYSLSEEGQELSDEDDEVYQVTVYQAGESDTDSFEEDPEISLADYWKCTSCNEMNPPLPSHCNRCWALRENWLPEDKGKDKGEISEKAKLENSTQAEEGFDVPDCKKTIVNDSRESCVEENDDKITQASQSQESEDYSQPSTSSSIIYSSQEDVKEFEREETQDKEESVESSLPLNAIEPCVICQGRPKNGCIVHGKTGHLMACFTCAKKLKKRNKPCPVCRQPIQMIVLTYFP
CSC inhib: blocks cancer stem cells. cancer stem cell-like cells viability, luminescence. inhibition, % at 7.5 µM. 1.1% of 300,000 active. AID 2717; in the data active means inhibition above about 75%; inconclusive means no clear call, values can overlap the other calls; tested in HMLE shEcad cells
Rh123 counter: membrane potential counter-screen of mitochondrial pore inhibitors; 78% of 5,000 active; isolated mitochondria, Rhodamine 123 fluorescence; inhibition, % at 10 µM; shares compounds with MPTP block; in the data active means inhibition above about 22%;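 further: 0% = DMSO vehicle and 100% = positive control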
MPTP swell DR: MPTP inhibition, dose response swelling confirmation. shares compounds with MPTP block. isolated mitochondria swelling, absorbance. IC50, µM. 58% of 780 active. AID 651561; in the data active means IC50 below about 20 µM
MPTP counter DR: active in counter-screen for permeability transition pore inhibitors; shares compounds with MPTP block; isolated mitochondria counterscreen, fluorescence read-out; IC50, µM; 49% of 780 active; AID 651564; in the data active means IC50 below about 80 µM
Starred values were filed as active, the others as inactive. Sampled rows, rich in hits. Any-hit rate of the full collection: about 5.4%.

CC1(C)CC2CC(C)(CN2S(=O)(=O)c2ccc(C(=O)Nc3ccc(S(=O)(=O)N4CCOCC4)cc3)cc2)C1 (configuration not stated) was read as Beta apoptosis 56, MPTP block 44, SKKanGAS inh 7, Calb FLC -1 and Mdm2-MdmX inh 30.
Screening COc1ccc(/C=C(\C#N)C(=O)N2CCOCC2)cc1Br returned Beta apoptosis -7, MPTP block 0, SKKanGAS inh 0, Calb FLC 45, Mdm2-MdmX inh 19 and CSC inhib -8.
For CNC(=O)c1nc(C)c(C2(C)CC(c3ccccc3)=NO2)s1 (configuration not stated) the results were Beta apoptosis 2, MPTP block -1, SKKanGAS inh -2, Calb FLC -3, Mdm2-MdmX inh 15 and CSC inhib -4.
`Cc1c(N=Nc2c(-c3ccc([N+](=O)[O-])cc3)[nH]n(C(N)=S)c2=O)cccc1[N+](=O)[O-]` gave MPTP block 96* and Rh123 counter 67*.
`OC1(c2ccc3ccccc3c2)CCN(Cc2ccccc2)C1` (configuration not stated) gave Beta apoptosis 0, MPTP block 55*, SKKanGAS inh -5, Calb FLC -6, Mdm2-MdmX inh 8, CSC inhib -19, Rh123 counter -3, MPTP swell DR inactive and MPTP counter DR >80.
Cc1cc(=O)[nH]c(SCC(=O)Nc2ccc(Br)cc2)c1C#N was read as Beta apoptosis 6, MPTP block 96*, SKKanGAS inh 55*, Calb FLC 38, Mdm2-MdmX inh -4, CSC inhib 46 and Rh123 counter 90*.
`O=C(NCc1ccc(Cl)cc1Cl)Nc1ccccc1` gave Beta apoptosis 6, MPTP block 80*, SKKanGAS inh -7, Calb FLC 3, Mdm2-MdmX inh -52, CSC inhib 15 and Rh123 counter 94*.
For Cc1ccc(Cl)c(NC(=O)CCl)c1Cl the results were Beta apoptosis 7, MPTP block -1, SKKanGAS inh -20, Calb FLC -5, Mdm2-MdmX inh 11 and CSC inhib 11.
For O=C(Nc1ccccc1)Nc1cccc(C(F)(F)F)c1 the results were Beta apoptosis 26, MPTP block 96*, SKKanGAS inh 2, Calb FLC inconclusive, Mdm2-MdmX inh 29, CSC inhib -1 and Rh123 counter 97*.
N#Cc1ccc(NC(=S)NC(=O)CCc2ccc(S(=O)(=O)N3CCOCC3)cc2)cc1 was read as Beta apoptosis 4, MPTP block 3, SKKanGAS inh -2, Calb FLC 6, Mdm2-MdmX inh 9 and CSC inhib 43.
For Cc1ccccc1-c1nn(-c2ccc(F)cc2F)cc1CNCCCN(C)C the results were Beta apoptosis 2, MPTP block 87*, SKKanGAS inh 4, Calb FLC -16, Mdm2-MdmX inh 34, CSC inhib 13 and Rh123 counter -12.
CCCN1CCN(C(=O)Nc2cccc(C(F)(F)F)c2)CC1 was read as Beta apoptosis -12, MPTP block 72*, SKKanGAS inh 2, Calb FLC -14, Mdm2-MdmX inh 1, CSC inhib -2 and Rh123 counter 92*.
Screening CCOC(=O)c1ccc(S(=O)(=O)Nc2ccc3cn[nH]c3c2)cc1 returned Beta apoptosis 13, MPTP block 55*, SKKanGAS inh -10, Calb FLC -1, Mdm2-MdmX inh 6, CSC inhib -4 and Rh123 counter 39*.
`O=C(CC1S/C(=N/N=C/C=C/c2ccccc2)NC1=O)Nc1ccc(C(=O)O)cc1` (configuration not stated) gave Beta apoptosis -1, MPTP block 0, SKKanGAS inh 3, Calb FLC 3, Mdm2-MdmX inh 13 and CSC inhib 2.
For N#C/C(=N\Nc1ccc(S(=O)(=O)N2CCCCC2)cc1)C(N)=S the results were Beta apoptosis 7, MPTP block 79*, SKKanGAS inh 16, Calb FLC -12, Mdm2-MdmX inh -4, CSC inhib 20 and Rh123 counter 79*.
`CC1=NN(c2ccc(Cl)cc2)C(=O)C1C(c1cccc(O)c1)c1c(C)[nH]n(-c2ccc(Cl)cc2)c1=O` (configuration not stated) gave Beta apoptosis 10, MPTP block 101*, SKKanGAS inh 25, Calb FLC -1, Mdm2-MdmX inh 21, CSC inhib 56 and Rh123 counter 20*.
`COc1ccc(COc2cc(-c3cccc(OC)c3)nc3ccc(NC(=O)c4ccc(C)cc4)cc23)cc1` gave Beta apoptosis 10, MPTP block 2, SKKanGAS inh 19, Calb FLC -9, Mdm2-MdmX inh 29 and CSC inhib 69.
Screening CCc1ccc(-n2c(=O)c3ccccc3n(CC(=O)NCc3ccco3)c2=O)cc1 returned Beta apoptosis 15, MPTP block -1, SKKanGAS inh -2, Calb FLC 1, Mdm2-MdmX inh 1 and CSC inhib 14.
Screening O=C(Cc1ccccc1)NN=Cc1ccccc1 returned MPTP block -1.
Screening Clc1ccc(CNCCC2=CCCCC2)cc1 returned Beta apoptosis 5, MPTP block 70*, SKKanGAS inh 1, Calb FLC -17, Mdm2-MdmX inh 3, CSC inhib -16, Rh123 counter -7, MPTP swell DR 13* and MPTP counter DR >80.
For O=C(Nc1ccc(OC(F)(F)F)cc1)Oc1ccccc1N1CCOCC1 the results were Beta apoptosis 2, MPTP block 88*, SKKanGAS inh -1, Calb FLC -7, Mdm2-MdmX inh -1, CSC inhib 9 and Rh123 counter 82*.
Screening Cc1cc(=O)n2nc(N3CCC(C(=O)N4CCN(c5ccccc5)CC4)CC3)sc2n1 returned Beta apoptosis -8, MPTP block 2, SKKanGAS inh 2, Calb FLC -4, Mdm2-MdmX inh 22 and CSC inhib 0.
CCOC(=O)C1=C(C)N(C)C(C)=C(C(=O)OCC)C1c1ccccc1 was read as Beta apoptosis -2, MPTP block -1, SKKanGAS inh -1, Calb FLC 5, Mdm2-MdmX inh -18 and CSC inhib 1.
`S=C(NCc1ccc(Cl)cc1)NC1CCN(Cc2ccccc2)CC1` gave Beta apoptosis 8, MPTP block 71*, SKKanGAS inh -1, Calb FLC -5, Mdm2-MdmX inh 29, CSC inhib -5 and Rh123 counter 24*.
Screening Cc1ccc(-n2cc(-c3ccccc3)c3c(NN4CCOCC4)ncnc32)cc1 returned Beta apoptosis 8, MPTP block 0, SKKanGAS inh 2, Calb FLC 1, Mdm2-MdmX inh 18 and CSC inhib 72.
`CCCCCCCCNc1ncnc2ccccc12` gave Beta apoptosis 101*, MPTP block 103*, SKKanGAS inh -2, Calb FLC 76*, Mdm2-MdmX inh 15, CSC inhib 43 and Rh123 counter 87*.

Screens as filed in PubChem.
